High-throughput results as filed in PubChem BioAssay.
Most compounds without a hit are left out; they make up all but 19% or so of the library.
TDP1 block – qHTS Assay for Inhibitors of Tyrosyl-DNA Phosphodiesterase (TDP1) | Tyrosyl-DNA phosphodiesterase 1 (Homo sapiens), Q9NUW8 | recombinant TDP1, AlphaScreen DNA substrate cleavage | Potency, µM (highest dose often 130 µM), for inactives: at the top dose activity change, negative = inhibition, most hits filed as inhibitors | 350,000 tested, 0.28% active; also: potency is read from the fitted curve at half-maximal effect; % is scaled to controls: 0 for no effect and ±100 for the full control effect; nearly all actives have a fitted effect of over 40% in size
Target sequence (Q9NUW8 whole entry, looked up): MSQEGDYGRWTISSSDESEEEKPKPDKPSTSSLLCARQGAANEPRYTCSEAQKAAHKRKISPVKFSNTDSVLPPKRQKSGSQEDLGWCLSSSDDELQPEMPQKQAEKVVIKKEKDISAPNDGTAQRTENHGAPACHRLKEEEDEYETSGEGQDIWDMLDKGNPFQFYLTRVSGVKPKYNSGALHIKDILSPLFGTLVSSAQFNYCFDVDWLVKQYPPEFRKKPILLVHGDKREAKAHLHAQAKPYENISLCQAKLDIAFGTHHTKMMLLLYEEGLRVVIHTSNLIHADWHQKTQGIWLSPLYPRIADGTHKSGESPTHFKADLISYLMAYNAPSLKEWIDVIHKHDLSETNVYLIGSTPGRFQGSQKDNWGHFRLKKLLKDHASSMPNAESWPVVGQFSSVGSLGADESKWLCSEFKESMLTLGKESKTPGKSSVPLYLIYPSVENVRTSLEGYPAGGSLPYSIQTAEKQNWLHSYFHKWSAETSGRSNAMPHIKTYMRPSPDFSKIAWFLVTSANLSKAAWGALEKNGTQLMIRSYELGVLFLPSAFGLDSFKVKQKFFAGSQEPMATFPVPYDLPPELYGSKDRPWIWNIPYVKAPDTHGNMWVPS
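Enzyme-compound mixtures sat 15 min at room temperature, followed by a 5 min reaction with 15 nM final substrate and 10 min with AlphaScreen beads. Recombinant human Tdp1 was used at 1 nM final.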
DT40 TDP1 no CPT – qHTS for Inhibitors of human tyrosyl-DNA phosphodiesterase 1 (TDP1): qHTS in cells in absence of CPT; AID 686978, 2013; Potency, µM (highest dose often 46.2 µM), for inactives: top-dose activity change, negative = growth inhibition, hits mostly inhibitors; 420,000 tested, 15% active; DT40 Tdp1-/- hTDP1 cells, no CPT, ATP luminescence, 48 h; also: potency is read from the fitted curve at half-maximal effect; % is scaled to controls: 0 for no effect and ±100 for the full control effect; nearly all actives have a fitted effect of over 55% in size
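Camptothecin absent (DMSO only). Human TDP1-complemented DT40 knockout cells, 400 cells/well, 37 °C for minimum 48 hr; ATP measured via CellTiter-Glo, 30 min dark incubation, luminescence.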
TGFb inhibitor – qHTS for Inhibitors of TGF-b; HepG2 CAGA-GFP TGF-b/SMAD3 reporter, GFP fluorescence, 18 h; TGF-beta stimulated, 500 pg/mL final; Potency, µM (series often up to 46.1 µM), inactives show at the highest dose activity, negative = inhibition, most hits filed as inhibitors; 410,000 tested, 1.2% active; AID 588855, 2011; also: potency is read from the fitted curve at half-maximal effect; % is scaled to controls: 0 for no effect and ±100 for the full control effect; nearly all actives have a fitted effect of over 65% in size
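Inhibition of TGF-beta-driven CAGA-GFP reporter expression in HEPG2 cells is measured by cellular GFP fluorescence after 18 h stimulation with 500 pg/mL recombinant TGF-beta in 1% FBS medium at 37 degrees C.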
DT40 TDP1 CPT – qHTS for Inhibitors of human tyrosyl-DNA phosphodiesterase 1 (TDP1): qHTS in cells in presence of CPT; AID 686979, 2013; Potency, µM (highest dose often 46.2 µM), inactives show at the top dose activity change, negative = growth inhibition, usual class: inhibitors; 420,000 tested, 12% active; chicken DT40 Tdp1-/-;hTDP1 cells + 20 nM CPT, ATP luminescence, 48 h; also: potency is read from the fitted curve at half-maximal effect; % is scaled to controls: 0 for no effect and ±100 for the full control effect; nearly all actives have a fitted effect of over 55% in size
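Cell growth measured by CellTiter-Glo luminescence after a minimum 48 h, 37 C compound exposure with 20 nM CPT in Tdp1-knockout DT40 cells stably expressing hTDP1, seeded 400/well; qHTS titration format.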
HepG2 tox-1 – qHTS for Inhibitors of TGF-b: Cytotox Counterscreen; HepG2 CAGA-GFP viability, ATP luminescence, 18 h; Potency, µM (doses to about 46.1 µM), for the others: top-dose activity change, negative = cytotoxicity, actives largely listed as cytotoxic; 410,000 tested, 0.76% active; AID 588856, 2011; also: potency is read from the fitted curve at half-maximal effect
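CellTiter-Glo luminescence gave cytotoxicity after 18 hours at 37 degrees C. The cells were HepG2 CAGA-GFP in 1% FBS DMEM, stimulated with 500 pg/mL TGF-beta after compound addition. %Activity was normalised to no-cell wells (complete cell-killing) and DMSO (no toxicity), and curves were fitted and classified.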
IL1B secr inh – qHTS for Inhibitors of Inflammasome Signaling: IL-1-beta AlphaLISA Primary Screen; activity change, % at 57.5 µM; 360,000 tested, 4.7% active; AID 743279, 2014; THP-1 LPS/ATP IL-1B secretion, AlphaLISA, 16 h; stronger effect = lower value; in the data active = activity change below about -50%; inconclusive = mostly about -30% to -49%; also: % is scaled to controls: 0 for no effect and ±100 for the full control effect
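THP-1 cells pretreated 1 hr with compounds (up to 57.5 uM final), then stimulated with LPS (250 ng/mL final) plus ATP (1.25 mM final); secreted IL-1B measured by AlphaLISA after 16 hr, decreased signal indicating inhibition.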
TGFb confirm – qHTS for Inhibitors of TGF-b: Confirmation of Cherry Picks | HepG2 CAGA-GFP TGF-b reporter, GFP fluorescence, 18 h; cells stimulated with TGF-beta, 500 pg/mL | 1,600 tested, 63% active | shares compounds with TGFb inhibitor | Potency, µM (doses to about 46.1 µM), inactives show at the highest dose activity, negative = inhibition, actives largely listed as inhibitors; also: potency is read from the fitted curve at half-maximal effect; % is scaled to controls: 0 for no effect and ±100 for the full control effect; nearly all actives have a fitted effect of over 65% in size
HepG2 tox-2 – qHTS for Inhibitors of TGF-b: Cytotox Counterscreen for Cherry Picks | shares compounds with TGFb inhibitor | HepG2 CAGA-GFP viability, ATP luminescence, 18 h; cells stimulated with TGF-beta, 500 pg/mL | Potency, µM (series often up to 46.1 µM), for the others: at the highest dose activity, negative = cytotoxicity, hits mostly inhibitors | 1,600 tested, 27% active | AID 720535, 2013; also: potency is read from the fitted curve at half-maximal effect; % is scaled to controls: 0 for no effect and ±100 for the full control effect; nearly all actives have a fitted effect of over 70% in size
CCL64 TGFb inh – qHTS for Inhibitors of TGF-b: CCL64 Cells Orthogonal Assay for Cherry Picks; shares compounds with TGFb inhibitor; CCL64 CAGA-GFP reporter, TGF-b stimulated, GFP fluorescence, 18 h; AID 720536, 2013; 1,600 tested, 41% active; Potency, µM (titrated, usually from 46.1 µM), for the others: top-dose activity, negative = inhibition, actives largely listed as inhibitors; also: potency is read from the fitted curve at half-maximal effect; nearly all actives have a fitted effect of over 65% in size
TGFb COP inh – qHTS for Inhibitors of TGF-b: Hit Validation in HepG2 Cells using COP promoter; shares compounds with TGFb inhibitor; HepG2 COP-GFP TGF-b reporter, GFP fluorescence, 18 h; cells stimulated by added recombinant TGF-beta; Potency, µM (top dose mostly 46.1 µM), inactives show at the top dose activity, negative = inhibition, usual class: inhibitors; 1,600 tested, 3% active; AID 720537, 2013; also: potency is read from the fitted curve at half-maximal effect; nearly all actives have a fitted effect of over 70% in size
* hit, by the source's call; ? = inconclusive; / = no result given; [ ] = remark or other dose. Unless noted, calls follow the shape of the dose curve; as a rule, active = well fitted curve in the direction sought with a large enough effect; inconclusive = small, poorly fitted or top-dose-only effect, or another doubt; inactive = no such curve, though single readings can be large; an effect the other way counts as inactive or inconclusive.

SMILES | TDP1 block | DT40 TDP1 no CPT | TGFb inhibitor | DT40 TDP1 CPT | HepG2 tox-1 | IL1B secr inh | TGFb confirm | HepG2 tox-2 | CCL64 TGFb inh | TGFb COP inh
CCCCCCOc1ccc(N2C(=O)CC(N(CCc3ccc(S(N)(=O)=O)cc3)C(C)=O)C2=O)cc1 (centres undefined) | -8% | ? | ? | -15% | -6% | 0 | ? | -16% | 0% | 11%
O=C(CSc1nc2ccccc2n1Cc1cccc(F)c1)NCc1ccccc1 | 6% | ? | ? | ? | -25% | / | / | / | / | /
CC(=O)c1c(C)[nH]c(C(=O)OCC(=O)N2c3ccccc3NC(=O)C2(C)C)c1C | 6% | ? | -17% | 35% | -22% | 41 | / | / | / | /
CCN1CCN(c2c(S(=O)(=O)c3ccccc3)cnc3ccc(Cl)cc23)CC1 | 0% | ? | 7% | -21% | -23% | / | / | / | / | /
COC(=O)c1ccc(CNC(=O)CSc2nnc(COc3ccccc3)n2C)o1 | 2% | -2% | ? | -6% | 3% | 17 | -11% | 12% | 3% | 8%
COc1ccc(C(=O)C(CCC(CNC(C)(C)C)C(=O)c2ccc(OC)cc2)CNC(C)(C)C)cc1 (centres undefined) | -3% | 5.2µM* | 7.1µM* | 5.2µM* | -81% | -101* | ? | 18µM* | 4.1µM* | ?
CC1(C)Cc2ccccc2C2=NNC(=O)C2=N1 | 0% | 10µM* | 3.2µM* | 16µM* | -89% | -100* | 4.6µM* | 7.3µM* | ? | 12µM*
COc1ccc(COC(=O)N/N=C2/C[C@@H](O)[C@@H](O)[C@@H]3[C@@H]4C(=O)N(Cc5ccc6c(c5)OCO6)C(=O)[C@H]4CC[C@@H]23)cc1 | 6%[21 µM] | / | / | / | / | / | / | / | / | /
Oc1ccccc1N=N/C(=N/Nc1ccccc1O)c1ccccc1 | 3% | ? | 14% | ? | -3% | 22 | / | / | / | /
OC[C@@H]1CN(Cc2ccc(-c3ccccc3)cc2)C[C@H](n2cnc3c(Nc4ccccc4)ncnc32)O1 | / | ? | 10µM* | 4.1µM* | -23% | ? | 8.2µM* | ? | ? | 26%
CCOC(=O)C1(CCCc2ccccc2)CCN(CCCn2cccn2)CC1 | -3% | ? | ? | -28% | -25% | 23 | / | / | / | /
COc1cccc(Nc2nnc(SCN3C(=O)c4ccccc4C3=O)s2)c1 | -5% | -12% | -2% | -10% | -42% | 25 | / | / | / | /
O=C1C=C(N2CCN(c3ccccn3)CC2)C(=O)c2c(O)ccc(O)c21 | / | 4.1µM* | 7.1µM* | 1.5µM* | -92% | -15 | 4.6µM* | 9.2µM* | ? | -10%
